Screening results as filed in PubChem.
Hits are enriched below; roughly 0.92% of the tested compounds scored in any of these assays.
GALK inhibitor: qHTS Assay for Inhibitors of Human Galactokinase (GALK). Potency, µM (highest dose often 57.5 µM), hits mostly inhibitors. actives 0.007% (n = 270,000). P51570. Purified GALK, Kinase-Glo residual ATP luminescence. AID 1868, 2009
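Luminescence from leftover ATP (Ultra-Glo luciferase/luciferin) served as read-out after a 1 h room-temperature reaction of 5 nM GALK with 35 uM ATP and 100 uM galactose.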
miR-21 act: qHTS Assay for Modulators of miRNAs and/orActivators of miR-21; AID 2288, 2010; HeLa miR-21 FLuc reporter, luciferase, 48 h; 340,000 tested, under 10 active; Potency, µM (series often up to 38.3 µM), usual class: activators;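 further: miR-21 action dims this reporter so a rising signal means less miR-21 action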
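Using DMEM plus 10% FBS, HeLa miR-21-FLuc cells are incubated with test compounds (final up to about 40uM) for 48 hours; firefly luciferase signal is then imaged following reagent-mediated lysis.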
KinaseGlo FLuc: Counterscreen for Luciferase (Kinase-Glo TM) Inhibition. Luciferin 4-monooxygenase (Photuris pensylvanica), Q27757. Kinase-Glo luciferase, ATP luminescence, 8 min. Potency, µM (doses to about 38.3 µM), actives largely listed as inhibitors. actives 0.28% (n = 200,000); further: nearly all actives have a fitted effect of over 60% in size
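Inhibition of Kinase-Glo luciferase light generation was assessed at 10 uM ATP in pH 7.2 imidazole buffer, with luminescence measured after eight minutes at ambient temperature.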
PKM2 activator: qHTS Assay for Activators of Human Muscle isoform 2 Pyruvate Kinase | Pyruvate kinase PKM (Homo sapiens), P14618 | Potency, µM (highest dose often 57.5 µM), most hits filed as activators | AID 1631, 2009 | purified PKM2, Kinase-Glo ATP luminescence, activation; response scale: 0% is enzyme alone, no compound | actives 0.34% (n = 260,000); further: nearly all actives have a fitted effect of over 55% in size
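Purified hPK-M2 (>95% pure) converted ADP (0.1 mM final) to ATP with 0.5 mM PEP in 50 mM imidazole pH7.2, KCl, MgCl2, Tween 20, BSA; 1 h at room temperature. ATP detected by Kinase-Glo luminescence.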
RXFP1 antag: qHTS Assay for Antagonists of the Relaxin Receptor RXFP1 | actives 0.59% (n = 350,000) | Relaxin receptor 1 (Homo sapiens), Q9HBX9 | activity change, negative = inhibition, % at 57.5 µM | HEK293-RXFP1, relaxin-stimulated cAMP HTRF, 30 min; active compounds read low;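 active means activity change of -60% or lower, but not beyond a set lower limit; inconclusive means change between -60% and -40%, or beyond the set limit; inactive means change above -40%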
Target sequence (Q9HBX9 whole entry, looked up): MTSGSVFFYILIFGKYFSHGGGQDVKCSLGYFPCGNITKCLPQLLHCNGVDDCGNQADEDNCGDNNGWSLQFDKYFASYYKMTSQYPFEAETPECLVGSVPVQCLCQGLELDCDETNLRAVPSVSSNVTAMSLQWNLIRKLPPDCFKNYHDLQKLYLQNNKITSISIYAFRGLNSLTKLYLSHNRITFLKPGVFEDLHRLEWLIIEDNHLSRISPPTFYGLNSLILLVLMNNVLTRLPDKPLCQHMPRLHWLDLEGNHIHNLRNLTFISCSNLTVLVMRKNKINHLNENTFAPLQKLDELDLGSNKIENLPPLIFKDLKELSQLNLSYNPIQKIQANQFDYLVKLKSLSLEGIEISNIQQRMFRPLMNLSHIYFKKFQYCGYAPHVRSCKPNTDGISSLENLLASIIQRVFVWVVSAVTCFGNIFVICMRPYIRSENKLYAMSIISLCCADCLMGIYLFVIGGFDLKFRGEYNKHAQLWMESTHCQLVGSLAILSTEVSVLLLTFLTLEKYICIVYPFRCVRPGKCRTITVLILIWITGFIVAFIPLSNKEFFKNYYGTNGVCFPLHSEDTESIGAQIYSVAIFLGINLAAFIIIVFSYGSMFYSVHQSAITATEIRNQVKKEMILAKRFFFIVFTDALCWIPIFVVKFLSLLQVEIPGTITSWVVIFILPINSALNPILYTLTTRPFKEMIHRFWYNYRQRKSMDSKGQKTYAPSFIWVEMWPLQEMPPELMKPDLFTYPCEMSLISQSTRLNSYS
RXFP1 ag: qHTS Assay for Agonists of the Relaxin Receptor RXFP1 | Relaxin receptor 1 (Homo sapiens), Q9HBX9 | HEK293T-RXFP1 cAMP TR-FRET, 30 min; response scale: percent of porcine relaxin response, buffer zero | Potency, µM (series often up to 57.5 µM), usual class: activators | actives 0.3% (n = 370,000); further: nearly all actives have a fitted effect of over 60% in size
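cAMP rise read by TR-FRET after 30 min, 37C compound exposure (up to 58 uM) in RXFP1-transfected HEK293 cells with Ro 20174 present. EC50 from Hill-equation fits, with 29 nM porcine relaxin as 100% and buffer as basal.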
Hits are given with their value; . = inactive; ? = inconclusive; / = no result shown; [ ] = remark or other dose. Unless noted, the call rests on the fitted dose curve; in most records, active means well fitted curve in the direction sought with a large enough effect; inconclusive means small, poorly fitted or top-dose-only effect, or another doubt; inactive means no such curve, though single readings can be large; an effect the other way counts as inactive or inconclusive.

SMILES	GALK inhibitor	miR-21 act	KinaseGlo FLuc	PKM2 activator	RXFP1 antag	RXFP1 ag
CC1CC(C)C(=O)C(C(CC2CC(=O)NC(=O)C2)OC(=O)CC(=O)c2ccccc2)C1 (stereo not drawn)	/	/	/	/	.	/
COc1ccc(C(=O)C2CCCN(Cc3cnc(N4CCOCC4)s3)C2)cc1F (stereo not drawn)	.	.	/	.	.	.
COc1nccnc1NS(=O)(=O)c1ccc(N=Cc2c(C)[nH]n(-c3ccc(Cl)cc3)c2=O)cc1	.	.	.	.	/	.
CCN(CC)C(=O)c1sc2[nH]c(=S)n(-c3ccccc3)c(=O)c2c1C	.	.	.	.	-66.8	.
O=C1NC(=Nc2ccccc2)S/C1=C\C=C\c1ccco1	.	.	.	.	-102	.
N#CC(C#N)=C1C=CC=CN1/C(=C\c1ccco1)C(=O)c1ccccc1	.	?	.	.	-104	.
CCCNC(=O)c1cnn2c(C)c(Cc3c(C)cc(C)cc3C)c(C)nc12	/	.	/	/	?	.
Cc1cc(C)c2c(N=NN3CCOCC3)[nH]nc2n1	/	.	.	.	.	.
O=C(O)c1cccc(Cn2c(Cl)c(/C=N/NC(=O)c3ccccc3Cl)sc2=O)c1	.	.	.	.	/	.
CC(C)S(=O)(=O)c1oc(-c2cccs2)nc1S(=O)(=O)c1ccc(F)cc1	/	?	/	/	-79	.
COc1ccc(NC(=O)c2ccc(NC(=O)CCS(=O)(=O)c3cccs3)cc2)cc1	.	.	/	.	-97	.
COc1ccc(C(=O)N2CCC3(CC2)NCCc2[nH]cnc23)cc1	.	.	/	/	.	.
Cc1c(O)ccc(/C=N/Nc2ncccc2[N+](=O)[O-])c1O	.	.	/	.	.	.
CN(C)c1ccc(-c2nc3cc(N)ccc3o2)cc1	.	.	/	.[11.5 µM]	.	28µM
CCC(C)NC(=O)C(Cc1ccccc1)NS(=O)(=O)c1ccc2c(c1)CCC(=O)N2 (stereo not drawn)	.	.	/	/	-71.2	.
CCCN(CCc1cccs1)[C@H]1CCc2c(O)cccc2C1	/	/	/	/	.	/
COc1cc(CNCc2ccccc2)c(Br)cc1OC1CCCC1	.	.	.	.	-61	.
CCN(/N=C/c1cccs1)c1cc(=O)n(C)c(=O)[nH]1	.	.	.	22µM	.	.
N#Cc1cc(NC(=O)C(=O)O)c(Cl)c(NC(=O)C(=O)O)c1	/	/	/	/	.	/
CCN(CC)c1ccc(C(=C2C=CC(=[N+](CC)CC)C=C2)c2ccc(S(=O)(=O)O)cc2S(=O)(=O)[O-])cc1	/	/	/	/	-90	/
COc1ccc(Cl)cc1NC(=O)c1c(NCc2ccc(C)o2)sc2c1CCCC2	/	.	/	/	-61.3	.
COc1ccc(-n2nc(C(=O)NCC(=O)NCCCN3CCOCC3)c3ccccc3c2=O)cc1	.	.	/	.	.	16µM
Cc1ccc(CNC(=O)Cn2ccc3cc(S(=O)(=O)N4CCCC4)ccc32)o1	.	.	/	16µM	.	.
Cc1ccc(SCC2(O)CCN(S(=O)(=O)c3ccc(Cl)cc3)CC2)cc1	.	.	.	.	.	.
CCOC(=O)C1(Cc2cccc(Cl)c2)CCCN(C(=O)c2ccnn2C)C1 (stereo not drawn)	.	.	/	.	.	.
SMILES	GALK inhibitor	miR-21 act	KinaseGlo FLuc	PKM2 activator	RXFP1 antag	RXFP1 ag
Cc1ccc(CN(Cc2ccco2)C(=O)COc2cc(C)c(Cl)c(C)c2)cc1	/	.	/	/	/	.
CC(C)(C)c1ccc(OCC(=O)N(Cc2ccco2)Cc2ccccc2F)cc1	/	?	/	/	-95	.
CCCCS(=O)(=O)c1oc(-c2ccc(F)cc2)nc1S(=O)(=O)c1ccccc1	/	?	/	/	-81	.
O=C(Nc1cc2cccc([N+](=O)[O-])c2oc1=O)c1cccs1	.	.	.	.	.	.
Cc1cccc(NC(=O)CN2C(=O)S/C(=C\c3ccc(O)c([N+](=O)[O-])c3)C2=O)c1	.	.	.	?	.	.
COc1cccc([C@H]2Nc3ccc(S(=O)(=O)Nc4cc(C)ccc4C)cc3[C@H]3C=CC[C@H]32)c1	/	.	/	/	.	.
O=C(N/N=C/c1ccccc1OCC(=O)N1CCCC1)C(=O)Nc1ccccc1F	.	.	8.9µM	.	.	.
COc1ccc(-c2cc(C(=O)N/N=C\c3cc(OC)c(OC)c(OC)c3)[nH]n2)cc1	/	/	.	/	/	/
Oc1c(C(O)(c2ccccc2)c2ccc3ccccc3c2O)ccc2ccccc12	/	/	.[7.66 µM]	/	/	/
O=C(O)c1cc(/C=C/c2ccc(N3CCOCC3)c([N+](=O)[O-])c2)nc2ccccc12	.	.	/	.	.	.
COc1ccc(-n2c(-c3ccccc3)cc3c2CCCC3=O)cc1	.	.	.	.	.	.
Cc1[nH]c(=S)c(C#N)c(C)c1CCC#N	.	.	/	.	-119	.
O=C(CSc1n[nH]c(=O)n1C1CC1)Nc1ccc(F)c(Cl)c1	/	/	/	/	-78.2	/
CCOc1ccc(C(=O)c2cn(CC(=O)Nc3ccc(F)cc3)c3cc4c(cc3c2=O)OCO4)cc1	/	.	/	/	/	.
CC(C)(C)NCC(O)COc1ccccc1OCC1CCCO1 (stereo not drawn)	/	/	/	/	.	/
O=C(CN1C(=O)/C(=C/c2ccccc2)SC1=S)NC1CCS(=O)(=O)C1 (stereo not drawn)	.	.	/	/	-61.5	.
CC(C)CC(=O)N1CCN(Cc2ccc3ccccc3c2)CC1	.	.	/	.	.	.
Cc1cc2n(n1)C(c1ccccc1Cl)Nc1ccccc1-2 (stereo not drawn)	.	.	.	17.8µM	.	.
Cc1cc(C)c(OCC(=O)N(Cc2cccc(F)c2)Cc2ccco2)c(C)c1	/	?	/	/	-102	.
COc1ccc(N=C2NC(=O)/C(=C/C=C/c3ccccc3)S2)cc1	/	.	/	.	.	.
CSc1oc(-c2ccc(F)cc2)nc1S(=O)(=O)c1ccccc1	.	.	.	.	.	.
O=C(CCOc1ccccc1)N1CCN(S(=O)(=O)c2cccs2)CC1	.	.	.	13µM	.	.
COc1ccc(C2Nc3ccccc3-c3cc(C)nn32)c(OC)c1 (stereo not drawn)	/	.	/	/	.	.
CCCn1c(/C=C/c2cc[n+](C)cc2)nc2ccccc21	.	.	/	.	.	20µM
Cc1ccc(NC(=O)CN(C)CC(=O)Nc2ccc(F)c(Cl)c2)cc1	.	.	.	.	.	.
Cc1ccc([C@H]2Nc3ccc(S(=O)(=O)Nc4cccc(Cl)c4C)cc3[C@H]3C=CC[C@H]32)cc1	/	.	/	/	-62	.
